Pf growth 48h = Primary qHTS for delayed death inhibitors of the malarial parasite plastid, 48 hour incubation; P. falciparum luciferase growth in erythrocytes, 48 h; Potency, µM (highest dose often 28.7 µM), inactives show at the highest dose activity change, negative = inhibition, usual class: inhibitors; 5.9% of 310,000 active; AID 504832, 2011; further: potency means the concentration at half of the fitted maximal effect; on the % scale 0 is the no-effect control and ±100 the full control effect
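Luciferase-expressing parasites in RBCs, 2% Hct / 0.1% parasitemia final; RPMI 1640 + 0.5% Albumax; 37 C, 5% CO2, one generation; luminescence read-out, lower signal = inhibition.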
Pf growth 96h = Primary qHTS for delayed death inhibitors of the malarial parasite plastid, 96 hour incubation; Potency, µM (top dose mostly 28.7 µM), for the others: top-dose activity change, negative = inhibition, most hits filed as inhibitors; P. falciparum luciferase reporter growth, 96 h; AID 504834, 2011; 6.9% of 320,000 active; further: potency means the concentration at half of the fitted maximal effect; on the % scale 0 is the no-effect control and ±100 the full control effect
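96 h incubation, 37 C, 5% CO2, of luciferase-reporter P. falciparum-infected RBCs (2% hematocrit, 0.05% parasitemia final) with test compounds; endpoint luminescence.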
LmPK inhibitor = qHTS Assay for Inhibitors of Leishmania Mexicana Pyruvate Kinase (LmPK) | purified LmPK, Kinase-Glo ATP luminescence, 1 h | Potency, µM (titrated, usually from 57.5 µM), inactives show at the top dose activity change, negative = inhibition, usual class: inhibitors | 0.37% of 290,000 active; further: potency means the concentration at half of the fitted maximal effect; on the % scale 0 is the no-effect control and ±100 the full control effect
Target sequence (Q27686 whole entry, looked up): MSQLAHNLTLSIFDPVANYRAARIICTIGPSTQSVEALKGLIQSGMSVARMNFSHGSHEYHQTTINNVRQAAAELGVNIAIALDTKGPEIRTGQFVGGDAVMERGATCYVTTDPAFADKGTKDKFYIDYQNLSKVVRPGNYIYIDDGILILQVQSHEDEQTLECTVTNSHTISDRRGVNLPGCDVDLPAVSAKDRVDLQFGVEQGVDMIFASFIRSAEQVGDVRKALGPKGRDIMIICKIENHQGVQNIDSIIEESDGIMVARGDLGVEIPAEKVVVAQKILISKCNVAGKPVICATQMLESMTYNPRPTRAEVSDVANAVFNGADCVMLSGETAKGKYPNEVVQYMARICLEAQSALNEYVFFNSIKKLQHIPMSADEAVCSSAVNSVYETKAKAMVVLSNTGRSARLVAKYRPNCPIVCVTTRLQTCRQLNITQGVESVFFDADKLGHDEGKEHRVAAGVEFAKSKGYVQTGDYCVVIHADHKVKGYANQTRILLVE
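Pyruvate kinase activity monitored as ATP production (luciferase luminescence). Conditions: 0.1 nM enzyme, 0.5 mM PEP, 0.1 mM ADP, 1 h, RT; normalized against uninhibited and no-enzyme wells.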
CHX counter = Cycloheximide Counterscreen for Small Molecule Inhibitors of Shiga Toxin; 12% of 300,000 active; max response, %; cell reporter, cycloheximide protein synthesis inhibition counterscreen; in the data active means max response mostly above about 13%, no sharp cut-off; inactive means mostly below about 14%; further: read at 38.3 µM for the half of the compounds with a filed dose; 0% is about no effect
Shiga toxin inh = A qHTS for Small Molecule Inhibitors of Shiga Toxin. Vero cells, Shiga toxin protein synthesis inhibition reporter. inhibition, % at 38.7 µM. 9.2% of 290,000 active. AID 2315, 2010; in the data active means inhibition mostly above about 28%, no sharp cut-off; inactive means mostly below about 43%; further: 0% is about no effect
An asterisk follows results filed as active; [ ] = another dose, or the depositor's remark. The list is not random: actives were taken first. Their share in the collection is about 22%. Unless noted, the call rests on the fitted dose curve; in most records, active means well fitted inhibition curve with a large enough effect; inconclusive means small, poorly fitted or top-dose-only effect, or another doubt; inactive means no such curve, though single readings can be large or run the other way.

Results for c1cncc(-c2nc3cc(Cc4ccc5oc(-c6cccnc6)nc5c4)ccc3o2)c1 ?
Pf growth 48h: 13%; Pf growth 96h: inconclusive; LmPK inhibitor: -2%; CHX counter: 14; Shiga toxin inh: 17

Results for NC(=O)c1cc2c3ccccc3ccn2c1-c1ccccc1 ?
Pf growth 48h: -1%; Pf growth 96h: -58%; LmPK inhibitor: -1%; CHX counter: 52*; Shiga toxin inh: 94*

Results for Cc1ccc(C(=O)c2sc3nc4c(cc3c2N)CCC4)cc1 ?
Pf growth 48h: 208%; Pf growth 96h: inconclusive; LmPK inhibitor: 0%; CHX counter: 47*; Shiga toxin inh: active

What do the screens show for `COC(=O)c1ccc(NC(=S)NC(=O)c2c(Cl)cnn2C)cc1`?
Pf growth 48h: inconclusive; Pf growth 96h: inconclusive; LmPK inhibitor: 0%; CHX counter: 3; Shiga toxin inh: 8

How did Cc1ccc(N/N=C(\C#N)C(=N)N2CCCCCC2)cc1 do in these assays?
Pf growth 48h: 403%; Pf growth 96h: inconclusive; LmPK inhibitor: -1%[11.5 µM]; CHX counter: 37*; Shiga toxin inh: 94*

How did CCN(Cc1ccccc1)C(=O)CCS(=O)(=O)c1cc2c(cc1Cl)NC(=O)CO2 do in these assays?
Pf growth 48h: -18%; Pf growth 96h: inconclusive; LmPK inhibitor: -6%; CHX counter: -2; Shiga toxin inh: -3

How did COc1cccc(CNc2ccc(F)c(Cl)c2)c1OC do in these assays?
Pf growth 96h: 10µM*; LmPK inhibitor: 5%; CHX counter: 2; Shiga toxin inh: -10

What do the screens show for `COCC(C)n1c(C)cc(C(=O)COC(=O)c2oc3ccccc3c2C)c1C` (stereo not drawn)?
Pf growth 48h: -3%; LmPK inhibitor: 0%; CHX counter: 14; Shiga toxin inh: 45

Results for COc1cccc2[nH]c3c(N4CCC(C)CC4)ncnc3c12 ?
Pf growth 48h: 9.3µM*; Pf growth 96h: inconclusive; LmPK inhibitor: 0%; CHX counter: 20; Shiga toxin inh: 40

How did Oc1c(Br)cc(/C=N/n2c(-c3ccccc3)n[nH]c2=S)cc1Br do in these assays?
Pf growth 48h: inconclusive; Pf growth 96h: inconclusive; LmPK inhibitor: 18µM*; CHX counter: -2; Shiga toxin inh: -5

Results for CCOC(=O)NN1C(=O)c2ccccc2NC1c1ccccc1 (stereo not drawn) ?
Pf growth 48h: 27%; Pf growth 96h: -22%; LmPK inhibitor: 0%; CHX counter: 8; Shiga toxin inh: -7

Results for CC#CC(=O)N1CCC(CO)(CCc2ccccc2)CC1 ?
Pf growth 48h: -11%; Pf growth 96h: -2%; LmPK inhibitor: 7%; CHX counter: 18*; Shiga toxin inh: 63

How did CCN(CC)C(=O)C1CCCN(C(=O)c2cc(COc3cccc(OC)c3)on2)C1 (stereo not drawn) do in these assays?
Pf growth 48h: 20%; Pf growth 96h: 9.3µM*; LmPK inhibitor: -7%; CHX counter: -1; Shiga toxin inh: -13

How did On1c(-c2ccc(Cl)cc2)nc2ccccc21 do in these assays?
Pf growth 48h: inactive; Pf growth 96h: inconclusive; LmPK inhibitor: 2%; CHX counter: 43*; Shiga toxin inh: 63*

What do the screens show for `CCCNC(=O)CN1C(=O)COc2ccc(S(=O)(=O)N3CC(C)CC(C)C3)cc21` (stereo not drawn)?
Pf growth 48h: 17%; Pf growth 96h: inconclusive; LmPK inhibitor: 1%; CHX counter: -4; Shiga toxin inh: -7

What do the screens show for `Cc1nnc2n(C3CCCCC3)c(=O)c3c4c(sc3n12)CCC4`?
Pf growth 48h: -2%; Pf growth 96h: 3.3µM*; LmPK inhibitor: 5%; CHX counter: -2; Shiga toxin inh: -20

What do the screens show for `O=C(CSc1nc2ccccc2o1)Nc1nc2ccccc2s1`?
Pf growth 48h: 42%; LmPK inhibitor: -9%; CHX counter: 43*; Shiga toxin inh: 49*

How did CCC(=O)Nc1ccc(NC(=O)CSc2nnnn2Cc2ccccc2)cc1C do in these assays?
Pf growth 48h: 28%; Pf growth 96h: 2%; LmPK inhibitor: 7%; CHX counter: -1; Shiga toxin inh: -8

Results for O=C(/C=C/c1ccco1)Nc1ccc(Oc2ccc(Cl)cc2)cc1 ?
Pf growth 48h: 8.3µM*; Pf growth 96h: 3%; LmPK inhibitor: 0%; CHX counter: -3; Shiga toxin inh: 0

Screens deposited in PubChem by National Center for Advancing Translational Sciences (NCATS).
